PAX8 inh HTS – PAX8 transcriptional activity inhibition | RMG-I TPO-luciferase reporter, SteadyGlo, 24 h | AID 652154 | 360,000 compounds, 1.2% hits | inhibition, % at 12.6 µM;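 active = mean replicate inhibition at least 60% with every replicate also reaching 60%; inconclusive = only one of the two criteria is met; inactive = mean below 60% and not all replicates reaching 60%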;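 also: luciferase light reporting Pax8 driven TPO promoter activity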
N-glyco inh – blocks N-linked glycosylation in D54 reporter cells; D54 ERlucT glycosylation luciferase reporter, 24 h; percent of 100 nM tunicamycin response; reporter increase, % at 12.5 µM; 360,000 compounds, 0.23% hits;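 active = mean luciferase reporter signal, scaled so untreated is 0 and the glycosylation-blocking control 100, at or above a set limit in every replicate; inconclusive = mean reaches the limit but not every replicate does; inactive = mean below the limit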;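 also: luciferase carries N-glycosylation sites so blocking glycosylation raises the light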
EBV LMP1 NFkB – Epstein-Barr LMP1 NF-kappaB reporter inhibition. LMP1-induced NF-kappaB luciferase reporter cells, luminescence. inhibition, % at 12.5 µM. 350,000 compounds, 0.69% hits. AID 504558; in the data active = inhibition above about 41%; inconclusive = no clear call, values can overlap the other calls
NSD2 HMT inh – inhibitors of human histone methyltransferase NSD2. AID 743445. inhibition, % at 12.5 µM. 310,000 compounds, 0.54% hits. NSD2 peptide methylation, AlphaScreen, 120 min; in the data active = inhibition above about 50%
HIV Env fusion – inhibitors of HIV Env-mediated cell fusion; HeLa-JRFL Env/CEM21 cell fusion, luciferase; inhibition, % at 12.3 µM; 360,000 compounds, 1.1% hits; AID 651610;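 active = mean replicate inhibition score of at least 50 and every replicate individually at or above 50; inconclusive = only one of the two criteria met; inactive = mean below 50 and not all replicates reaching 50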
Shn3 3UTR inh – inhibitors of Schnurri-3 3'UTR reporter in osteoblasts; inhibition, % at 12.5 µM; Clone20 osteoblast Shn3 3'UTR firefly luciferase, 24 h; 360,000 compounds, 0.52% hits;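 active = mean inhibition of at least 75% with every replicate also reaching 75%; inconclusive = mean inhibition at least 75% but some replicate below; inactive = mean inhibition below 75%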
Hits are given with their value; – = inactive; ? = inconclusive; · = no result given; ! = not confirmed by another sample; [ ] = remark or other dose. Compounds with a hit are over-represented: about 2.8% of the library has one in this group of screens.

SMILES | PAX8 inh HTS | N-glyco inh | EBV LMP1 NFkB | NSD2 HMT inh | HIV Env fusion | Shn3 3UTR inh
c1ccc(-c2sc3ccccc3c2-c2ccc(OCCN3CCCCC3)cc2)cc1 | – | – | – | · | – | –
O=c1c2c(nc3n1CCCCC3)sc1c(O)c(Br)ccc12 | · | – | – | – | · | –
CCOC(=O)[C@]12CCCC=C1N(Cc1ccco1)C(=O)[C@H](CC(=O)N1CCN(C(=O)c3ccco3)CC1)C2 | – | · | · | · | – | ·
O=C(Nc1nc(-c2cccs2)cs1)c1ccc([N+](=O)[O-])o1 | 67 | – | – | – | · | –
Cc1cnc(NC(=O)c2cc(S(=O)(=O)N(C)C)ccc2N2CCCC2)s1 | – | 97.8 | · | – | ? | –
O=C(Cn1c(C(F)(F)F)nc2ccccc21)c1ccc(Cl)cc1 | · | – | – | – | 64.4 | –
O=C(COc1ccc2c(-c3ccccc3)cc(=O)oc2c1)N[C@@H](Cc1c[nH]c2ccc(O)cc12)C(=O)O | · | 50 | – | · | · | –
Cc1cccc(C)c1NC(=O)CNC(=O)Cc1c[nH]c2ccccc12 | – | – | – | – | – | –
CN(C[C@H](Cc1ccccc1)N(C[C@H](c1ccccc1)N(CCc1ccccc1)N=O)N=O)N=O | – | – | – | · | 74 | 87
CC(=O)/C=C/n1c(=S)oc2ccccc21 | 113.5 | · | · | – | – | ·
O=C(NC(=S)/C(=C1\CCCCCN1)[N+](=O)[O-])c1ccccc1 | · | – | 40.3 | – | · | –
Oc1ccc(C[C@H]2CNC(=S)N2C[C@H]2CCCN2C[C@H](Cc2ccccc2)N2C[C@H](Cc3ccc(O)cc3)N(CC3CCCCCC3)C2=S)cc1 | – | – | · | · | – | –
COc1cc(C=c2c3ccccc3n3c2cc(-c2ccccc2)[n+]3C)cc(OC)c1OC | 93 | – | – | · | – | –
O=C1c2cccnc2-c2ncccc21 | · | – | – | – | · | –
Cc1ccc(/C=N/NC(=O)c2ccncc2)o1 | 84 | – | – | – | · | –
Cc1sc2ncnc(N3CCC(C(=O)N(C)CC(=O)Nc4ccc(Cl)c(C(F)(F)F)c4)CC3)c2c1C | 77.7 | – | – | – | – | –
COc1cc(/C=C/C(=O)c2ccc3c(c2)OCCO3)cc(OC)c1OC | – | 42.1 | – | · | – | –
CCCCCSc1nc2c(c(=O)[nH]c(=O)n2C)n1CC | – | – | 82 | · | – | –
Cc1ccc2c(c1)C(c1ccccc1)N(C(=O)c1c(F)cccc1Cl)CC(=O)N2 (stereo not drawn) | – | – | – | – | 59 | –
CCn1c(/C=C/N(C)c2ccccc2)[n+](CC)c2ccc(Cl)cc21 | · | – | – | – | 70 | –
Cc1noc(/C=C/c2ccco2)c1S(=O)(=O)N1CCC(C(=O)NC(C)c2ccccc2)CC1 (stereo not drawn) | 94 | – | – | · | – | –
CCN1CCN(Cc2ccc(NC(=O)c3cc(NC(=O)c4cncc(-c5cccs5)c4)cc(OC)c3)cc2C(F)(F)F)CC1 | – | – | – | · | – | 98.2
C[C@@H]1CCCCO[C@@H](CN(C)C(=O)Nc2ccc(F)cc2)[C@@H](C)CN([C@H](C)CO)C(=O)c2cc(NS(=O)(=O)c3ccc(F)cc3)ccc2O1 | – | · | · | · | – | ·
CC(Nc1nc(-c2ccc(F)cc2)cs1)c1nc2cc(Cl)c(N3CCCCC3)cc2n1CCCO (stereo not drawn) | – | – | – | · | 78 | –
CC1=NN(c2ccccc2)C(=O)C1/C=C1\NC(=S)NC1=O (stereo not drawn) | – | – | – | 102.3 | – | –
SMILES | PAX8 inh HTS | N-glyco inh | EBV LMP1 NFkB | NSD2 HMT inh | HIV Env fusion | Shn3 3UTR inh
O=C(Nc1ccc(N2CCN(C(=O)c3ccco3)CC2)c(Cl)c1)c1cc2ccccc2o1 | · | – | – | – | · | 90
O=S(=O)(NCC1CCCO1)c1ccc(Oc2ccccc2)cc1 (stereo not drawn) | · | – | – | – | 57.1 | –
COc1ccccc1NS(=O)(=O)c1ccc(-c2cnc(C3CC3)o2)cc1 | – | – | – | – | – | –
CCC(=O)N1C[C@@H](C)[C@@H](OC)CN(C)C(=O)c2cc(NC(=O)c3ccc(F)cc3)ccc2OC[C@@H]1C | – | · | · | · | – | ·
Oc1c(C(c2ccccn2)N2CCC(Cc3ccccc3)CC2)cc(Cl)c2cccnc12 (stereo not drawn) | 83 | · | · | – | – | ·
O=C1OCCC1Sc1nnc(-c2ccccc2)o1 (stereo not drawn) | · | – | – | – | · | –
O=C(NCCC1CCCCN1S(=O)(=O)c1ccc(F)cc1)C(=O)NCc1ccncc1 (stereo not drawn) | 68.7 | – | – | – | · | –
O=C(Cc1ccccc1)N[C@H]1CC[C@@H](CC(=O)N2CCCCC2)O[C@@H]1CO | – | · | · | · | – | ·
COCCOC(=O)C1=C(C)NC(SCC(=O)NC(C)(C)C)=C(C#N)C1c1ccco1 (stereo not drawn) | – | – | – | – | – | –
Cc1noc(C)c1S(=O)(=O)Nc1ccc2c(c1)C(=O)N([C@H](C)CO)C[C@H](C)[C@H](CN(C)Cc1ccc(C(F)(F)F)cc1)OCCCC[C@@H](C)O2 | – | · | · | · | – | ·
O=C(CCl)N(c1ccccc1)c1ccccc1 | ? | – | – | – | – | –
CCN(N=O)[C@@H](Cc1ccccc1)CN(N=O)[C@@H](Cc1ccccc1)CN(C)N=O | – | – | – | · | – | –
O=C(C[C@@H]1CC[C@@H]2[C@H](COC[C@H](O)CN2CCC(F)(F)F)O1)NCC1CCCCC1 | – | · | · | · | – | ·
C[C@@H]1CN([C@H](C)CO)C(=O)c2cc(C#CC3(O)CCCC3)cnc2O[C@@H]1CN(C)C(=O)Cc1cccnc1 | – | · | · | · | – | ·
C[C@@H]1CN([C@@H](C)CO)S(=O)(=O)c2ccc(C#CC3CCCC3)cc2O[C@H]1CN(C)Cc1cccnc1 | 84 | · | · | · | – | ·
COc1ccc(S(=O)(=O)N(C)C[C@H]2Oc3ccc(NC(=O)C4CCCCC4)cc3CC(=O)N([C@H](C)CO)C[C@@H]2C)cc1 | – | · | · | · | – | ·
CCN(CC)S(=O)(=O)c1ccc(NC2c3ccccc3C(=O)N2Cc2ccc3c(c2)OCO3)cc1 (stereo not drawn) | – | – | – | · | 67 | –
CCC(=O)N(C)C[C@H]1Oc2cc(C#CCC3CCCC3)ccc2S(=O)(=O)N([C@@H](C)CO)C[C@H]1C | – | · | · | · | – | ·
O=Nc1c(O)ccc2cc(S(=O)(=O)O)ccc12 | · | – | – | – | · | –
COc1ccc(NC(=O)Nc2ccc3c(c2)C(=O)N([C@H](C)CO)C[C@H](C)[C@@H](CN(C)C(=O)Nc2c(C)noc2C)OCCCC[C@@H](C)O3)cc1 | · | · | · | · | – | ·
